Tests used:
[1] = molecular target: High affinity nerve growth factor receptor (Homo sapiens) (UniProt P04629); conditions: at 1 µM;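 note: each value is the mean percent inhibition of TRKA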
[2] = molecular target: BDNF/NT-3 growth factors receptor (Homo sapiens) (UniProt Q16620); conditions: at 0.1 µM
[3] = molecular target: BDNF/NT-3 growth factors receptor (Homo sapiens) (UniProt Q16620); conditions: at 1 µM
[4] = molecular target: NT-3 growth factor receptor (Homo sapiens) (UniProt Q16288); conditions: at 0.1 µM
[5] = molecular target: NT-3 growth factor receptor (Homo sapiens) (UniProt Q16288); conditions: at 1 µM
[6] = molecular target: T1, Tyrosine-protein kinase TXK (Homo sapiens) (UniProt P42681); conditions: at 0.1 µM
T1 sequence (whole entry): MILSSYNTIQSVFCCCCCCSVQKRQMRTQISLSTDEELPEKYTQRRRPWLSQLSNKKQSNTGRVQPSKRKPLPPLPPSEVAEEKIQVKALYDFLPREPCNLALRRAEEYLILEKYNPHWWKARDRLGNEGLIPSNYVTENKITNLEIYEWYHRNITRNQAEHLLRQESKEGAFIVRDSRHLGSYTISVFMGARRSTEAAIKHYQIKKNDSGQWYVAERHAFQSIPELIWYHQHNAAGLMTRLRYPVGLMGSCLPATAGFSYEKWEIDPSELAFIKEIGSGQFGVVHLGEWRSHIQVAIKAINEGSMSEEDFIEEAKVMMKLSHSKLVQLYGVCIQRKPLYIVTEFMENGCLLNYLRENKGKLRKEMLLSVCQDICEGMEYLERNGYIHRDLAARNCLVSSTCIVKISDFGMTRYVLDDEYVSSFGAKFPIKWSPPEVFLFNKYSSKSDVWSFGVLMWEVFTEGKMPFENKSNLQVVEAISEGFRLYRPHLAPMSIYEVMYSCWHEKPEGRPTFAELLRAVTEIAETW

[7] = molecular target: T1, Tyrosine-protein kinase TXK (Homo sapiens); conditions: at 1 µM
[8] = molecular target: Non-receptor tyrosine-protein kinase TYK2 (Homo sapiens) (UniProt P29597); conditions: at 0.1 µM;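 note: each value is a mean of the inhibition readings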
[9] = molecular target: T2, Dual specificity protein kinase TTK (Homo sapiens) (UniProt P33981); conditions: at 1 µM;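 note: reported figures are mean TTK inhibition at 1 µM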
T2 sequence (whole entry): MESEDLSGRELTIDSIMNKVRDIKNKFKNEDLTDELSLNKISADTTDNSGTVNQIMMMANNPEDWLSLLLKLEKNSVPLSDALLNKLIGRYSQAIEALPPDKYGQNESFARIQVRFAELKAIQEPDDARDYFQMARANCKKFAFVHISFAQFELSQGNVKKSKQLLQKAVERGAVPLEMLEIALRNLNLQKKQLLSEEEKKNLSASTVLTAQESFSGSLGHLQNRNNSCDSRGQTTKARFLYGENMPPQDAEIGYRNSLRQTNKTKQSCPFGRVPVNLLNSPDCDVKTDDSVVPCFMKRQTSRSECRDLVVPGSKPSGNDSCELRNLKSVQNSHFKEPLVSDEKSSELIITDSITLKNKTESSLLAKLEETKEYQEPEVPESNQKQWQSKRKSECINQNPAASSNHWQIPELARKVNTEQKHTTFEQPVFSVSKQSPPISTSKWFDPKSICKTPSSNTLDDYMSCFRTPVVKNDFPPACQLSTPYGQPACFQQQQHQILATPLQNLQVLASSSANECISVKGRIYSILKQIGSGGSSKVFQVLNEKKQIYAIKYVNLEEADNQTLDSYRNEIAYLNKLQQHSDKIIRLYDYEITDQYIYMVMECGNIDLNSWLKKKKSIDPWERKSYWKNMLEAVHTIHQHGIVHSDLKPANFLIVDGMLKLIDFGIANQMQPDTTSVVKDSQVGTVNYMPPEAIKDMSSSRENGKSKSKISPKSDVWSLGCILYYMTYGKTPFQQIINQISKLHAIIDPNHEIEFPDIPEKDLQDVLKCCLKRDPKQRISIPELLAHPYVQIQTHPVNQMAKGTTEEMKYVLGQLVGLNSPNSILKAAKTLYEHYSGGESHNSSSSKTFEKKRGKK

[10] = molecular target: T3, Aurora kinase A (Homo sapiens) (UniProt O14965); conditions: at 0.1 µM
T3 sequence (whole entry): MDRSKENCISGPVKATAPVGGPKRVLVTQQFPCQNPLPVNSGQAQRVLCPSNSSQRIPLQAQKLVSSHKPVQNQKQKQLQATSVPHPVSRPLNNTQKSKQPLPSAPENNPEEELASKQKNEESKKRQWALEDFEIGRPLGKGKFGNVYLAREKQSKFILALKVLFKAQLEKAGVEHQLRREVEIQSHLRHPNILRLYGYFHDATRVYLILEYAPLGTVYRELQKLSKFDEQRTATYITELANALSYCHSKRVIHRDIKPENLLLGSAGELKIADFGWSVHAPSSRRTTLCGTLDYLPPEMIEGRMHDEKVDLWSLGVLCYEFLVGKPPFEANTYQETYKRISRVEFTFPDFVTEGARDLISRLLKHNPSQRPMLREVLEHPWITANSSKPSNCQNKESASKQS

[11] = molecular target: T3, Aurora kinase A (Homo sapiens); conditions: at 1 µM
[12] = molecular target: Aurora kinase B (Homo sapiens) (UniProt Q96GD4); conditions: at 0.1 µM
[13] = molecular target: Aurora kinase B (Homo sapiens) (UniProt Q96GD4); conditions: at 1 µM
[14] = molecular target: T4, Aurora kinase C (Homo sapiens) (UniProt Q9UQB9); conditions: at 0.1 µM
T4 sequence (whole entry): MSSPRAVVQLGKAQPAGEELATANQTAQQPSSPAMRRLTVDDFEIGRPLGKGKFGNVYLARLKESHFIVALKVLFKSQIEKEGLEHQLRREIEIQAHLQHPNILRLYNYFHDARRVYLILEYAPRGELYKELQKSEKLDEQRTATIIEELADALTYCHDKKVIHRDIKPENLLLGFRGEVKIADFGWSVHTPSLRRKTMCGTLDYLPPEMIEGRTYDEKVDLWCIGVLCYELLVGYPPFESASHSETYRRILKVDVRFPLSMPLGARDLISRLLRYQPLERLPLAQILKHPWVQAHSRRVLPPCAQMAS

[15] = molecular target: T4, Aurora kinase C (Homo sapiens); conditions: at 1 µM
[16] = molecular target: Serine/threonine-protein kinase 10 (Homo sapiens) (UniProt O94804); conditions: at 0.1 µM
[17] = molecular target: Serine/threonine-protein kinase 10 (Homo sapiens) (UniProt O94804); conditions: at 1 µM
[18] = molecular target: T5, Mitogen-activated protein kinase kinase kinase kinase 2 (Homo sapiens) (UniProt Q12851); conditions: at 0.1 µM
T5 sequence (whole entry): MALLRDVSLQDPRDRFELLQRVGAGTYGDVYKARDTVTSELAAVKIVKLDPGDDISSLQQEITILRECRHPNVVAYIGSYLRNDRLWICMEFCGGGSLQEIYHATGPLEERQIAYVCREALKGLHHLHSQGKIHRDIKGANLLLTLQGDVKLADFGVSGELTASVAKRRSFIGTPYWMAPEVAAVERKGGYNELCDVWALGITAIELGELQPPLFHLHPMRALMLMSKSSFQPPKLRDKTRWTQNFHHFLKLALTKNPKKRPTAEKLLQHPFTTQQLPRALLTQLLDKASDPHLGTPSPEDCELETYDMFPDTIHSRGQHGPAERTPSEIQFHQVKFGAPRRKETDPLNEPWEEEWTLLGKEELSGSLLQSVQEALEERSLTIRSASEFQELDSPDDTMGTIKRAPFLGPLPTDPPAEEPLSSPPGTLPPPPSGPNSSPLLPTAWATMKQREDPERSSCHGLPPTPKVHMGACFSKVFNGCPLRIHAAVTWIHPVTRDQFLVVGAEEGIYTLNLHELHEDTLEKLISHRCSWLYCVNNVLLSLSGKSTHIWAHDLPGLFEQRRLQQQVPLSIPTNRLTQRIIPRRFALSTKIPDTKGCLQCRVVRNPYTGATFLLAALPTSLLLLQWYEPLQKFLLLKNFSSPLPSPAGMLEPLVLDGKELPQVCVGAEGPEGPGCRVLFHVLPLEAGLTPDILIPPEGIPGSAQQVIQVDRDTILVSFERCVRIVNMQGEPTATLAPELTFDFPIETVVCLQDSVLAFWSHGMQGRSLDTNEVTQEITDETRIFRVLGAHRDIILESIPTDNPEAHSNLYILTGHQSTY

[19] = molecular target: T5, Mitogen-activated protein kinase kinase kinase kinase 2 (Homo sapiens); conditions: at 1 µM
[20] = molecular target: Mitogen-activated protein kinase kinase kinase kinase 4 (Homo sapiens) (UniProt O95819); conditions: at 0.1 µM
Sequence of Mitogen-activated protein kinase kinase kinase kinase 4 (Homo sapiens) (O95819 2-1239 limits assumed): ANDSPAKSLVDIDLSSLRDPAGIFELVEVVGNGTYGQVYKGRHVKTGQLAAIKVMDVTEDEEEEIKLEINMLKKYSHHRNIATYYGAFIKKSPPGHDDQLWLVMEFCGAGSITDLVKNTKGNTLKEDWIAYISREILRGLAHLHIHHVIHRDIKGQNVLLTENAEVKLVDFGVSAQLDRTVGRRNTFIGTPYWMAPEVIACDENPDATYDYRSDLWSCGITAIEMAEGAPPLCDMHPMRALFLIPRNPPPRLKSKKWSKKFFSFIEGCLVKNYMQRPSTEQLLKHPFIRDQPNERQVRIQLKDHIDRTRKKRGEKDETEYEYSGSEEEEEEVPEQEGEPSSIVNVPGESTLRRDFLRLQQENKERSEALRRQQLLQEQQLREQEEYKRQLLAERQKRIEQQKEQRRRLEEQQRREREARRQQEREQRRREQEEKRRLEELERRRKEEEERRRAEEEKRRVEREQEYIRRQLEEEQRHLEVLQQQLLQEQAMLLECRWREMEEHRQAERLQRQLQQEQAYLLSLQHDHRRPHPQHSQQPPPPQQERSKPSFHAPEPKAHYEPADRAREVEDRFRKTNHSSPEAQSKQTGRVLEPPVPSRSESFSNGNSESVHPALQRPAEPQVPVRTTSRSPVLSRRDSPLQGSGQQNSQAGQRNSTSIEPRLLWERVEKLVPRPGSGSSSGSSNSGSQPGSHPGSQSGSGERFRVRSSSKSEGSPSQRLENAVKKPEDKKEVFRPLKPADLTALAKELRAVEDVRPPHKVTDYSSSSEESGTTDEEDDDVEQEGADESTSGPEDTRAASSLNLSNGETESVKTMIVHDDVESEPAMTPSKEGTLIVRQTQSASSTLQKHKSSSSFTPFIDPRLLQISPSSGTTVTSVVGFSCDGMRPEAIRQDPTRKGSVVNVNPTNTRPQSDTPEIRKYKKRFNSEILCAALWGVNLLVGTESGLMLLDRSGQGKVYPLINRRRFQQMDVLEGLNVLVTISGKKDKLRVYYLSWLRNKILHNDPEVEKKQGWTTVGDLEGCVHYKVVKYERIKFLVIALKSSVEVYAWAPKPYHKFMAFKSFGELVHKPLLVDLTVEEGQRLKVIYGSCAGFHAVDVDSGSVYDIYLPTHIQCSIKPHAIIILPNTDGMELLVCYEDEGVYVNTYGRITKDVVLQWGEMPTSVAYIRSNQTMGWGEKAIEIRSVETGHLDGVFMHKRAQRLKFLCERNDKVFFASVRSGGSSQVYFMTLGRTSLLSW

Sequence of BDNF/NT-3 growth factors receptor (Homo sapiens) (Q16620 32-822 limits assumed): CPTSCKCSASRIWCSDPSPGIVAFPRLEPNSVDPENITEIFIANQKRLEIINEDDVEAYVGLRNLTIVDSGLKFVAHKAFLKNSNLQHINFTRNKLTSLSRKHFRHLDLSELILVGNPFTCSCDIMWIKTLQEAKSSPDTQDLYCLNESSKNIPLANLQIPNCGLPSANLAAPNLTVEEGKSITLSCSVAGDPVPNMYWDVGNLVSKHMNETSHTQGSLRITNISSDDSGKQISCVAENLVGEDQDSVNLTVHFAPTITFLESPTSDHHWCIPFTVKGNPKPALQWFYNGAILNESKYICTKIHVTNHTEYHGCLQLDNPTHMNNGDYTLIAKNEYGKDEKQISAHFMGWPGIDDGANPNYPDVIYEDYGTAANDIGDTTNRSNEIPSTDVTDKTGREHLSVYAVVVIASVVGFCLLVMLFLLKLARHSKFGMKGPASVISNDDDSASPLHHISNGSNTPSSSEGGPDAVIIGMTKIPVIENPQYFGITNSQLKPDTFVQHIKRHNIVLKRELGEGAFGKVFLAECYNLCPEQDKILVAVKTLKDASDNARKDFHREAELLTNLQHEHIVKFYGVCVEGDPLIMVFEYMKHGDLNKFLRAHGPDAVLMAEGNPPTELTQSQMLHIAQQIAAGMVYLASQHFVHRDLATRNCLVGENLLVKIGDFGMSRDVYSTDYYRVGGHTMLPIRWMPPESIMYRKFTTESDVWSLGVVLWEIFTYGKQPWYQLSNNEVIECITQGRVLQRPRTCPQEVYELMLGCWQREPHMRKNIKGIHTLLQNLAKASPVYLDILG
Sequence of Aurora kinase B (Homo sapiens) (Q96GD4 whole entry): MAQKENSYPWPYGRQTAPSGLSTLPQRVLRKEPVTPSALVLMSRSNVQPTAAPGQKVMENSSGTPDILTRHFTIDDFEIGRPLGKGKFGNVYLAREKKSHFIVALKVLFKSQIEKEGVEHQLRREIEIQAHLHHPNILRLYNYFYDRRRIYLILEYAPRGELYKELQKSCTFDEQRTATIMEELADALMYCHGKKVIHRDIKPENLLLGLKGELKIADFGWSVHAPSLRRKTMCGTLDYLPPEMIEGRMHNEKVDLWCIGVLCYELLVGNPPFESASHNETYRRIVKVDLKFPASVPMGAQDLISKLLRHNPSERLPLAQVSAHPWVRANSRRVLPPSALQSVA
Sequence of Serine/threonine-protein kinase 10 (Homo sapiens) (O94804 whole entry, looked up): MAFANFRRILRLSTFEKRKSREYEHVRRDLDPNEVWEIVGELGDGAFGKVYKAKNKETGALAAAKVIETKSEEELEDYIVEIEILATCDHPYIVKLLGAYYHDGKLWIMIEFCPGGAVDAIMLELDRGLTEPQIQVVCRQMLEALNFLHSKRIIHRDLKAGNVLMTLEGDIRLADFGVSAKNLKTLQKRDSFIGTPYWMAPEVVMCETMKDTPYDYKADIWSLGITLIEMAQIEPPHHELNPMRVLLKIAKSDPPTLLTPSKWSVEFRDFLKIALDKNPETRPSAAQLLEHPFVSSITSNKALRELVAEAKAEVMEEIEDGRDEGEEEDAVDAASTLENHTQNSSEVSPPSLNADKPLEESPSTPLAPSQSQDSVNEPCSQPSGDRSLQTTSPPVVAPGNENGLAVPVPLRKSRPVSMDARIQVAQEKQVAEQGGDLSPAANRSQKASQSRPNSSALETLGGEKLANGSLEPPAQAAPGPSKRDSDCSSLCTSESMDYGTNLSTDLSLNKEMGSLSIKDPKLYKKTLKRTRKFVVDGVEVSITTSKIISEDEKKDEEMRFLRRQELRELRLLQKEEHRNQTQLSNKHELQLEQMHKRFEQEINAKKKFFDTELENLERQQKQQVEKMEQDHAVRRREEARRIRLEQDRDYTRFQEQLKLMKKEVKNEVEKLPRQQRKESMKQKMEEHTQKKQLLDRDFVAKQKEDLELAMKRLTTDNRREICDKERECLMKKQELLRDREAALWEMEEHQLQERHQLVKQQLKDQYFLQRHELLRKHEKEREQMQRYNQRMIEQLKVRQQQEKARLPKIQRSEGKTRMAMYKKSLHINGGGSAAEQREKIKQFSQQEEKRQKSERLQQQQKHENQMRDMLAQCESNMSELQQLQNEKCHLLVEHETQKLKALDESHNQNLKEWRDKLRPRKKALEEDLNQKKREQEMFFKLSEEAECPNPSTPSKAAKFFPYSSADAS
Sequence of NT-3 growth factor receptor (Homo sapiens) (Q16288 32-839 limits assumed): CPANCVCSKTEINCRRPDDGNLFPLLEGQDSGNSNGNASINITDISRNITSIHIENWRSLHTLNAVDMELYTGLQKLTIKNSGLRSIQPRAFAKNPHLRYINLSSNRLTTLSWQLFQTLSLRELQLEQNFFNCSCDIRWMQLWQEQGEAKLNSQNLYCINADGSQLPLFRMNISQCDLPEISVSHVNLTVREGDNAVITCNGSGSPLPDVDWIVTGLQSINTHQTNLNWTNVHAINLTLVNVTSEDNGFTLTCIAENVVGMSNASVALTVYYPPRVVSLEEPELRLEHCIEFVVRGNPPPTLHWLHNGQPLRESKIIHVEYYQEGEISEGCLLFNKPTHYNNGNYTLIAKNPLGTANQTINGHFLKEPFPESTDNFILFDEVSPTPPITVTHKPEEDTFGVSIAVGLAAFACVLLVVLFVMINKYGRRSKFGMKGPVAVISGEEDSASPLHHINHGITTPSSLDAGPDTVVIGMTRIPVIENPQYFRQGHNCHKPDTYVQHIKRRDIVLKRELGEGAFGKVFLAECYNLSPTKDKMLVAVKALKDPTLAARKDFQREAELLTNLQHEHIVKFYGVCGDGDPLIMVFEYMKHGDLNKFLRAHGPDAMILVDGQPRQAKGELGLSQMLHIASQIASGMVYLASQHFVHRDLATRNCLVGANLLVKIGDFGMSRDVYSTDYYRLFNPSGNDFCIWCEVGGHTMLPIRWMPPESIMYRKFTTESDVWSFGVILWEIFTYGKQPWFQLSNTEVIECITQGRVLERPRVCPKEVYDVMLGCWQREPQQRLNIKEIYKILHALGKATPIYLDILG
Sequence of High affinity nerve growth factor receptor (Homo sapiens) (P04629 33-796 limits assumed): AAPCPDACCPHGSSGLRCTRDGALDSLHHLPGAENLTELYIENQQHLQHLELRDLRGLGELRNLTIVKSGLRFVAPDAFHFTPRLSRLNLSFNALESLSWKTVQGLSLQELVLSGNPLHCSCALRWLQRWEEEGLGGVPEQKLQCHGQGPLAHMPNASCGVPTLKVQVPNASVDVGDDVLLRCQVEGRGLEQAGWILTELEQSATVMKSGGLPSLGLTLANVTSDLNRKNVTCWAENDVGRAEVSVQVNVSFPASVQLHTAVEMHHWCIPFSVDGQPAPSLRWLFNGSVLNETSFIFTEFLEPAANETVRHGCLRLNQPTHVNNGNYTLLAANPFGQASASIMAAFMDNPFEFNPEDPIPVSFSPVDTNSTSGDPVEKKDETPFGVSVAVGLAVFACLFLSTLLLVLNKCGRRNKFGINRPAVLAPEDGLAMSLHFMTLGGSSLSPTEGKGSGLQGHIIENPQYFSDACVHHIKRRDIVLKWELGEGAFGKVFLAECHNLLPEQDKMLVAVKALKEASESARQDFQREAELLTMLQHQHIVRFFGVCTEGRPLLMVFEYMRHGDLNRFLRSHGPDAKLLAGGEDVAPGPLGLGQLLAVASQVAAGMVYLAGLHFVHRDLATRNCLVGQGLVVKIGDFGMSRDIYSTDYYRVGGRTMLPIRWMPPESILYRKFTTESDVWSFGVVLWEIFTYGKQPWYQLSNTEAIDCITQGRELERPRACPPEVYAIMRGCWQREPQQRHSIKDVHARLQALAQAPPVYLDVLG

Row | SMILES | inhibition [1] [%] | inhibition [2] [%] | inhibition [3] [%] | inhibition [4] [%] | inhibition [5] [%] | inhibition [6] [%] | inhibition [7] [%] | inhibition [8] [%] | inhibition [9] [%] | inhibition [10] [%] | inhibition [11] [%] | inhibition [12] [%] | inhibition [13] [%] | inhibition [14] [%] | inhibition [15] [%] | inhibition [16] [%] | inhibition [17] [%] | inhibition [18] [%] | inhibition [19] [%] | inhibition [20] [%]
1 | CC1(C)CC(n2cnc(-c3ccc(F)cc3)c2-c2ccnc(N)n2)CC(C)(C)N1 | 0.77 | 1.16 | 2.03 | 0.21 | 2.79 | 0.09 | 0.75 | 1 | 1.53 | -0.03 | 4.57 | 3.04 | -0.43 | -0.39 | -1.87 | 1.32 | 6.74 | 1.36 | 2.09 | 2.07
2 | NS(=O)(=O)c1ccc(N/N=C2\C(=O)Nc3cccc(CCc4ccncc4)c32)cc1 | 19.1 | 17 | 45.4 | 17.3 | 41.9 | 2.92 | 8.22 | -0.26 | 38.7 | 28.1 | 20.6 | 3.64 | 7.9 | 5 | 8.21 | -0.95 | 0.03 | 1.75 | 3.46 | 4.39
3 | CCn1c(-c2nonc2N)nc2cncc(C(=O)NCCNC)c21 | 3.09 | 3.03 | 5.31 | 3.96 | 3.4 | -1.02 | 1.12 | -3.39 | 10.5 | 3.09 | 5.14 | 2.77 | 1.83 | 0.6 | 5.56 | 11.8 | 18 | 0.67 | 3.62 | 4.46
4 | Fc1cccc(COc2ccc(Nc3ncncc3C#Cc3ccccc3)cc2Cl)c1 | 2.13 | 2.56 | 5.8 | 2.81 | 6.63 | 1.94 | 3.56 | -4.7 | 8.47 | 2.33 | 9 | -1.58 | 6 | 1.15 | -2.38 | 2.78 | 11.7 | 0.81 | 0.54 | 6.19
5 | COc1c(C(N)=O)cc(-c2ccc(Cl)cc2)cc1-c1ccc(S(N)(=O)=O)cc1 | 4.22 | 2.88 | 3.12 | 2.54 | 2.2 | 9.73 | 4.4 | -0.68 | 12.9 | 2.86 | 3.86 | 2.21 | 3.28 | -0.05 | 0.52 | 5.14 | 6.24 | 0.59 | 2.11 | 6.38
6 | Cc1cc(O)cc(C)c1/C=C/c1cncc(C(N)=O)c1 | 1.48 | 1.71 | 0.87 | 1.25 | 0.56 | 5.98 | 27.9 | -2.57 | 2.18 | 2.32 | 11.7 | 2.21 | 7.09 | 8.73 | 1.85 | 4.97 | 20.2 | 2.32 | 8.96 | 4.83
7 | NS(=O)(=O)c1ccc(N/N=C2\C(=O)Nc3ccc(C(=O)NCc4ccncc4)cc32)cc1 | 33.7 | 13 | 60 | 19.2 | 66.2 | 2.66 | 5.17 | -8.31 | 69.2 | 6.11 | 54.9 | 3.41 | 11 | 1.92 | 14.6 | 4.56 | 9.47 | 0.75 | 4.07 | 11.2

Source: ChEMBL document CHEMBL1961873, “Compounds: GSK PKIS; Assays: Nanosyn kinase panel” (2012)
